Among the test systems are DU-145 prostate; K-562 leukemia; MALME-3M melanoma; MDA-MB-231 breast; RXF 393 renal; SF-268 CNS; SF-295 CNS; SF-539 CNS; UACC-257 melanoma; M14 melanoma; HCT-15 colon; HT29 colon; SNB-19 CNS; U251 CNS; PC-3 prostate; SK-MEL-5 melanoma; UACC-62 melanoma; LOX IMVI melanoma; SK-MEL-28 melanoma; SNB-75 CNS.
What all share (test): NCI-60 one-dose screen, 48 h (100 = growth as untreated, 0 = no growth, -100 = all killed)
Conditions in all cases: 10 µM unless noted

About 83,000 compounds went through this panel and 20% of them were active in at least one assay; those are over-represented in the sample as a whole.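 Each cell line was grown in a 96-well plate and treated with one concentration of compound for 48 hours. Values below 10 were considered active.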 Values without a mark were called inactive. Activity calls are given as the source filed them.

The source of these data is PubChem BioAssay (NCI).

Consider `C=C1CC2(OC1=O)C(=O)Nc1ccccc12` (centres undefined), for which the growth with DU-145 prostate is 43%; in the experiment with K-562 leukemia, 21.8%; in the experiment on MALME-3M melanoma, 12.4%; with MDA-MB-231 breast, 65.6%; with RXF 393 renal, -13.3% (active); in the experiment with SF-268 CNS it was 98%. For the same compound, the growth was 96% in the experiment on SF-295 CNS; 47.3% in the experiment on SF-539 CNS; 71.9% in the experiment with UACC-257 melanoma; 59.1% with M14 melanoma; 23% in the experiment on HCT-15 colon; 42.7% with HT29 colon. In addition, the growth in the experiment on SNB-19 CNS is 88.3%; with U251 CNS it was 91.2%; with PC-3 prostate it was 73.6%; in the experiment with SK-MEL-5 melanoma, 81.2%; in the experiment on UACC-62 melanoma, 72.9%; with LOX IMVI melanoma it was 35.3%. Further, the growth with SK-MEL-28 melanoma was 63.8%.

As for `Nc1cc2ccncc2c2ccccc12`, the growth in the experiment on DU-145 prostate is 75.4%; in the experiment with K-562 leukemia, 112%; in the experiment on MALME-3M melanoma, 97.6%; in the experiment with MDA-MB-231 breast, 64.1%; in the experiment on RXF 393 renal it was 81.5%; in the experiment with SF-268 CNS, 75.6%. Also, the growth with SF-295 CNS is 69.3%; in the experiment on SF-539 CNS, 79.1%; with UACC-257 melanoma, 103%; in the experiment with M14 melanoma it was 94.7%; in the experiment with HCT-15 colon, 75.1%; with HT29 colon it was 65.2%. Also, the growth is 116% in the experiment on SNB-75 CNS; 83.1% with PC-3 prostate; 76.9% with SK-MEL-5 melanoma; 60.7% in the experiment with UACC-62 melanoma; 50.8% in the experiment with LOX IMVI melanoma; 103% with SK-MEL-28 melanoma.

For the compound `O=C(CN1CCN(c2cc3c(cc2F)c(=O)c(C(=O)N/N=C/c2ccccc2)cn3C2CC2)CC1)N/N=C\c1ccccc1`, the growth with DU-145 prostate is 90.4%; in the experiment with K-562 leukemia, 56.6%; in the experiment on MALME-3M melanoma it was 120%; in the experiment on MDA-MB-231 breast, 70.3%; in the experiment with RXF 393 renal it was 72.7%; in the experiment on SF-268 CNS, 72.5%. The growth with SF-295 CNS was 74.8%; in the experiment with SF-539 CNS, 76.2%; in the experiment with UACC-257 melanoma, 99%; in the experiment on M14 melanoma it was 74.1%; in the experiment with HCT-15 colon, 53.9%; with HT29 colon it was 73.4%. Besides, the growth was 74% with SNB-19 CNS; 83.7% in the experiment on U251 CNS; 50% in the experiment with PC-3 prostate; 83% with SK-MEL-5 melanoma; 71.4% in the experiment on UACC-62 melanoma; 72.6% in the experiment with LOX IMVI melanoma. In the experiment on SK-MEL-28 melanoma, the growth was 88.9%.

`Cc1ccc(-c2nc(/C=N/Nc3cc(C)nc4ccc(Cl)cc34)c(C)o2)cc1`: the growth in the experiment on DU-145 prostate was 3.19% (active); in the experiment with K-562 leukemia, -10.9% (active); with MALME-3M melanoma, -74.6% (active); in the experiment on MDA-MB-231 breast it was -83.9% (active); with RXF 393 renal, -84.9% (active); with SF-268 CNS it was -52.7% (active). Also, the growth is 17.1% in the experiment with SF-295 CNS; -77.7% (active) with SF-539 CNS; 107% in the experiment with UACC-257 melanoma; -14.2% (active) with M14 melanoma; -67.5% (active) with HCT-15 colon; -77.9% (active) with HT29 colon. Moreover, the growth was -44.7% (active) in the experiment with SNB-19 CNS; -94.8% (active) with U251 CNS; 33.7% in the experiment on PC-3 prostate; 49.6% in the experiment with SK-MEL-5 melanoma; 31.7% in the experiment with UACC-62 melanoma; -80.3% (active) in the experiment with LOX IMVI melanoma. The growth with SK-MEL-28 melanoma was -68.8% (active).

Consider `CCOC(=O)Cc1cnn(C)c1NC(=O)c1ccc(Cl)cc1NC(C)=O`, for which the growth in the experiment with DU-145 prostate is 110%; in the experiment on K-562 leukemia, 103%; with MALME-3M melanoma, 105%; with MDA-MB-231 breast it was 112%; in the experiment with RXF 393 renal, 115%; in the experiment on SF-268 CNS, 98.7%. Moreover, the growth in the experiment with SF-295 CNS is 101%; with SF-539 CNS, 101%; with UACC-257 melanoma, 105%; in the experiment on M14 melanoma, 101%; in the experiment on HCT-15 colon, 110%; in the experiment on HT29 colon, 110%. Also, the growth in the experiment on SNB-75 CNS is 76%; with U251 CNS, 111%; in the experiment on PC-3 prostate, 94.6%; in the experiment on SK-MEL-5 melanoma it was 95.3%; in the experiment on UACC-62 melanoma, 99.7%; with LOX IMVI melanoma, 107%. In addition, the growth in the experiment with SK-MEL-28 melanoma was 130%.

On to `CCCCCCCCCCCCCCCCCCNC(=O)[C@H]1CSC(c2ccc(OC)c(F)c2)N1` (some centres undefined), for which the growth is 67.1% in the experiment on DU-145 prostate; 0.509% (active) in the experiment on K-562 leukemia; -57.4% (active) in the experiment with MALME-3M melanoma; -42.8% (active) in the experiment on MDA-MB-231 breast; -34% (active) in the experiment with RXF 393 renal; -61% (active) in the experiment on SF-268 CNS. Moreover, the growth in the experiment with SF-295 CNS was 87.5%; with SF-539 CNS, -15.1% (active); with UACC-257 melanoma, 70.3%; with M14 melanoma, -76.7% (active); in the experiment with HCT-15 colon, 71%; in the experiment on HT29 colon, 8.84% (active). Also, the growth in the experiment with SNB-19 CNS is 65.1%; in the experiment with U251 CNS, -53.1% (active); in the experiment on PC-3 prostate it was 54.2%; with SK-MEL-5 melanoma it was 23.8%; with UACC-62 melanoma it was -86.5% (active); in the experiment on LOX IMVI melanoma, 30.1%. Moreover, the growth with SK-MEL-28 melanoma is -74.5% (active).

Regarding `O=[N+]([O-])c1cccc(-c2nc3sccn3c2-c2ccnc(NCCCNS(=O)(=O)c3ccc(F)cc3)n2)c1`, the growth in the experiment on DU-145 prostate is 10.6%; with K-562 leukemia, 7.51% (active); in the experiment on MALME-3M melanoma, -9.59% (active); in the experiment with MDA-MB-231 breast, 44.9%; in the experiment with RXF 393 renal it was 53.4%; in the experiment with SF-268 CNS, 9.32% (active). In addition, the growth with SF-295 CNS was 5.57% (active); in the experiment on SF-539 CNS it was 26.5%; in the experiment with UACC-257 melanoma it was 0.0199% (active); in the experiment on M14 melanoma, 0.021% (active); with HCT-15 colon it was -3.76% (active); with HT29 colon, 18.4%. For the same compound, the growth is 29.3% with SNB-19 CNS; 26.8% in the experiment with U251 CNS; -3.27% (active) with PC-3 prostate; -76.7% (active) in the experiment with SK-MEL-5 melanoma; -45% (active) with UACC-62 melanoma; -21.3% (active) in the experiment on LOX IMVI melanoma. The growth with SK-MEL-28 melanoma was -1.76% (active).

With `O=C1/C(=C/c2ccccc2)CN(CCC(=O)N2C/C(=C\c3ccccc3)C(=O)/C(=C/c3ccccc3)C2)C/C1=C\c1ccccc1`, the growth with DU-145 prostate is 87.6%; in the experiment on K-562 leukemia it was 11.6%; with MALME-3M melanoma, 101%; with MDA-MB-231 breast it was 75.2%; with RXF 393 renal, 57.4%; with SF-268 CNS it was 66.6%. Further, the growth in the experiment on SF-295 CNS was 90.7%; in the experiment with SF-539 CNS, 90.9%; in the experiment on UACC-257 melanoma, 93.8%; with M14 melanoma, 52.4%; in the experiment with HCT-15 colon it was 18.8%; in the experiment with HT29 colon, -13.5% (active). In addition, the growth in the experiment on SNB-19 CNS is 52.9%; with U251 CNS, 8.91% (active); in the experiment with PC-3 prostate, 51.3%; with SK-MEL-5 melanoma, 60.5%; with UACC-62 melanoma, 70.2%; in the experiment with LOX IMVI melanoma, -51.4% (active). In addition, in the experiment on SK-MEL-28 melanoma, the growth was 91.9%.

With `Nc1cccc(-c2nc3sccn3c2-c2ccnc(NCCCNS(=O)(=O)c3ccc(C(F)(F)F)cc3)n2)c1`, the growth in the experiment with DU-145 prostate is 13.5%; in the experiment with K-562 leukemia it was 8.49% (active); in the experiment with MALME-3M melanoma, -2.19% (active); with MDA-MB-231 breast it was 21%; with RXF 393 renal it was 19.7%; in the experiment with SF-268 CNS, 14.6%. For the same compound, the growth in the experiment on SF-295 CNS is -11.3% (active); with SF-539 CNS, 16.5%; in the experiment with UACC-257 melanoma, 18.8%; in the experiment with M14 melanoma it was 9.8% (active); in the experiment on HCT-15 colon it was 1.79% (active); with HT29 colon, 14%. In addition, the growth is 29.1% with SNB-19 CNS; 19.8% with U251 CNS; 1.93% (active) in the experiment on PC-3 prostate; -90.5% (active) in the experiment with SK-MEL-5 melanoma; -33.3% (active) with UACC-62 melanoma; -30.2% (active) in the experiment with LOX IMVI melanoma. In the experiment with SK-MEL-28 melanoma, the growth was 11.2%.

On to `CCCCCCCCCCCCCCCCCCNC(=O)[C@H]1CSC(c2ccc(F)c(OC)c2)N1` (some centres undefined), for which the growth was 26.5% in the experiment with DU-145 prostate; -56.3% (active) with K-562 leukemia; -91.2% (active) in the experiment on MALME-3M melanoma; -83.4% (active) in the experiment with MDA-MB-231 breast; -93.6% (active) with RXF 393 renal; -69.9% (active) with SF-268 CNS. Besides, the growth in the experiment with SF-295 CNS is 30.8%; in the experiment with SF-539 CNS it was -61.9% (active); in the experiment with UACC-257 melanoma, -61.7% (active); with M14 melanoma, -90.8% (active); with HCT-15 colon, 6.47% (active); in the experiment with HT29 colon, -84.5% (active). Further, the growth is -40.2% (active) with SNB-19 CNS; -96.6% (active) in the experiment on U251 CNS; 34.1% in the experiment with PC-3 prostate; -94.8% (active) in the experiment on SK-MEL-5 melanoma; -97.2% (active) with UACC-62 melanoma; 14.1% with LOX IMVI melanoma. The growth in the experiment on SK-MEL-28 melanoma was -93.3% (active).
